According to PubChem BioAssay AID1671193 (National Center for Advancing Translational Sciences (NCATS), 2021):
The whole screen tested about 150,000 compounds, of which about 180 (0.12%) were called active. Another 6% or so got no clear call; they are omitted. Calls follow the shape of the dose curve; as a rule, active = well fitted cell-killing curve with a large enough effect; inconclusive = small, poorly fitted or top-dose-only effect, or effect the other way; inactive = flat fitted curve, though single readings scatter. For the sample, actives were picked, then their nearest neighbours and some compounds at random.

assay: GF-AFC viability counterscreen for inhibitors of alpha-synuclein gene (SNCA) expression; conditions: HEK-293-SNCA-luc viability, GF-AFC fluorescence, 24 h; series mostly up to 57.1 µM; activity change, negative = cytotoxicity: at the top concentration;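 also: 0% = DMSO-treated cells and -100% = medium-only wells without cells; nearly all actives have a fitted effect of over 30% in size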
Summary of the method: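 Cytotoxicity counterscreen: after 24 h compound treatment of genome-edited SNCA-luciferase HEK-293 cells, live-cell protease substrate GF-AFC read by fluorescence after 30 min; activity scaled between DMSO (0%) and medium-only (-100%), curves Hill-fitted.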

| SMILES | activity change, negative = cytotoxicity |
| --- | --- |
| O[C@@H]1C[C@@H](c2nc(-c3ccc4c(c3)OCO4)no2)N(Cc2ccc(-c3ccccn3)cc2)C1 | 3.7% (inactive) |
| O=C(NCc1ccccc1)[C@@H]1Cc2nc[nH]c2CN1Cc1cccc(OC(F)(F)F)c1 | -8.21% [at 87.6 µM] (inactive) |
| Cc1ccc(-c2noc([C@@H]3Cc4nc[nH]c4CN3Cc3cccc(C#N)c3)n2)cc1 | -20.9% [at 87.6 µM] (inactive) |
| COc1ccc(NC(=O)N2CCCC(Cc3noc(-c4ccccc4)n3)C2)cc1 (stereo not drawn) | -21.5% (inactive) |
| COc1cccc(-c2cc(C3CCN(C(=O)Nc4ccccc4C)CC3)[nH]n2)c1 | 5.76% (inactive) |
| COc1cc(CNCCOc2ccccc2)ccc1OCC(O)CN1CCOCC1 (stereo not drawn) | -10.6% (inactive) |
| CC(C)Oc1ccc(CN2CCCC(COc3ccccc3C(=O)N3CCCC3)C2)cc1 (stereo not drawn) | -12.6% (inactive) |
| O=C(CCCc1c[nH]c2ccccc12)N1CCC2(CC1)CC(CCOCC1CC1)CCO2 (stereo not drawn) | -6.02% (inactive) |
| COC(=O)C1=C(C)N=C2SC=C(CC(=O)N3CCCC3)N2C1c1cccc(F)c1 (stereo not drawn) | -2.14% (inactive) |
| COc1ccc(C)cc1NC(=O)Nc1cccc(-c2ccc(N3CCCCC3)nn2)c1 | -0.192% (inactive) |
| O=C(NCc1cccc(Cl)c1)C1CCc2nnc(-c3cccc(C(F)(F)F)c3)n21 (stereo not drawn) | -23.1% (inactive) |
| Cc1ccc(S(=O)(=O)N2CCCN(C)c3ccccc32)cc1Cl | -17.9% (inactive) |
| COc1ccc(N2CCN(c3nc(C(=O)NC4CCCCCC4)cs3)CC2)cc1 | -19.7% (inactive) |
| Cc1ccc(F)cc1S(=O)(=O)N1CCC(OC2CCN(Cc3ccccc3)CC2)CC1 | 0.655% (inactive) |
| O=C(Cc1cccc(F)c1)N1CCC2(CCC2N2CCOCC2)CC1 (stereo not drawn) | 18.3% (inactive) |
| O=C(c1ccc(C(F)(F)F)cc1)N1CCCC(C(=O)N2CCC(c3nc4ccncc4[nH]3)C2)C1 (stereo not drawn) | -6.6% (inactive) |
| COc1ccccc1CN1Cc2cc(NC(=O)C3CCCC3)ccc2OC(C)C1=O (stereo not drawn) | -3.41% (inactive) |
| CN(C)c1cccc(-c2cnc(Nc3ccc(N4CCOCC4)cc3)c3c2CCO3)c1 | -24.4% [at 87.6 µM] (inactive) |
| NCc1ccccc1-c1cccc(C(F)(F)F)c1 | -9.76% [at 87.6 µM] (inactive) |
| O=C(C1CC=CC1)N1CCC2(CC1)NCCc1c2[nH]c2ccccc12 | -15.1% [at 12.5 µM] (inactive) |

| SMILES | activity change, negative = cytotoxicity |
| --- | --- |
| CC(=O)c1c(C)nn(C(C)CC(=O)N2C[C@H]3CC=CC[C@H]3C2)c1C (stereo partly drawn) | 2.51% (inactive) |
| CN(C)Cc1cccc(-c2cc(-c3ccncc3)c3cncn3c2)c1 | 0.379% [at 87.6 µM] (inactive) |
| O=C(NCC1CC1)c1coc(COc2ccc3c(c2)C(c2cccc(F)c2)N(C(=O)C2CC2)CC3)n1 (stereo not drawn) | -14.2% (inactive) |
| O=C(Cc1ccc(F)cc1)N1CCC(n2cc(-c3nc(-c4ccccc4)no3)nn2)CC1 | -4.44% (inactive) |
| COc1ccc(S(=O)(=O)N2CCC(n3cnnc3-c3ccccc3)CC2)cc1Cl | 11.8% (inactive) |
| Cc1cccc(-c2nc3ccc(C(=O)N4C(C)CCCC4C)cc3o2)n1 (stereo not drawn) | 4.64% [at 87.6 µM] (inactive) |
| COc1ccc2cc(CN3CCNC(=O)C3C)c(-c3cccs3)nc2c1 (stereo not drawn) | -3.98% (inactive) |
| CCOC(=O)c1cccc(NC(=O)c2ccc3c(c2)N(C)C2CCCCN2C3=O)c1 (stereo not drawn) | 4.91% [at 12.5 µM] (inactive) |
| O=C(NCC1CC1)c1cn(C2CN(C(=O)C3CCOC3)C2)nn1 (stereo not drawn) | -3.5% (inactive) |
| O=C(NCCC1CCN(C(=O)Nc2ccc(F)cc2)CC1)c1ccccn1 | 2.57% (inactive) |
| O=C1[C@@H]2C[C@@H](CN2Cc2ccc3ccccc3n2)Oc2ccccc2N1Cc1ccccc1 | -2.59% (inactive) |
| CC(C)Cc1ccc(CN2CCC3(CC2)Cc2ccccc2CNC3=O)cc1 | -13.9% (inactive) |
| CN(C)C[C@@H]1CN(Cc2cccnc2)C[C@H]1NC(=O)Cc1cccc(F)c1 | 17.1% (inactive) |
| Cc1cccc(OCC2CCCN(c3ncncn3)C2)c1 (stereo not drawn) | 2.2% (inactive) |
| COC(=O)N1CCC(C(=O)N2CCC3(CC2)CC(=O)Nc2ccccc2O3)CC1 | -2.76% (inactive) |
| COc1cccc(-c2cc(-c3nc(-c4ccc5nc[nH]c5c4)no3)[nH]n2)c1 | -0.573% (inactive) |
| O=C(c1ccco1)N1CCC(O)(c2ccccc2)[C@H](N2CCCC2)C1 (stereo partly drawn) | -4.84% (inactive) |
| CC(CCc1ccccc1)NC(=O)CN1C(=O)NC(c2ccccc2Cl)C2=C1COC2=O (stereo not drawn) | -0.822% (inactive) |
| CC(C)Cn1c(=O)c(C(=O)NCc2ccccc2Cl)nc2cccnc21 | -0.216% (inactive) |
| Cc1ccc(C(=O)N2CCC(C(=O)N3CCC(c4nc5ncccc5[nH]4)CC3)C2)cc1 (stereo not drawn) | 0.717% (inactive) |

| SMILES | activity change, negative = cytotoxicity |
| --- | --- |
| COc1ccc(-n2c(=O)c(C(=O)Nc3ccccc3Cl)nc3cccnc32)cc1 | 12.9% (inactive) |
| CC1(CCCCc2ccccc2)COc2ccc(C(=O)N3CCNC(=O)C3)cc2N1 (stereo not drawn) | 10.4% [at 87.6 µM] (inactive) |
| CCc1cccc(NC(=O)N2[C@@H]3CC[C@H]2CC(NC(=O)c2ccc(F)cc2)C3)c1 (stereo partly drawn) | -25.3% (inactive) |
| COc1ccccc1-c1cccc(CN2CCCC(C(=O)NCC3CC3)C2)c1 (stereo not drawn) | -20.7% (inactive) |
| O=C(CCC[C@H]1NC[C@@H]2C[C@H]1CN(Cc1ccccc1)C2)N1CCN(C2CCCCC2)CC1 | -23.5% (inactive) |
| O=C(Cc1ccc(F)cc1)N1CN=C(C2CCN(Cc3ccc(F)cc3)CC2)N1 | -6.57% (inactive) |
| COc1ccc(NC(=O)C2(C)CN(C)Cc3ccc(Nc4cccc(OC)c4)nc32)cc1 (stereo not drawn) | -18.7% [at 87.6 µM] (inactive) |
| CN1CCC2(CC1)Cc1ccccc1CN(C(=O)c1cccc(Cl)c1)C2 | 10.6% (inactive) |
| CC(=O)NC[C@H]1COCc2nc3cc(NC(C)=O)ccc3n21 | -1.47% [at 87.6 µM] (inactive) |
| COCCN1C(=O)CS(=O)(=O)C12CCN(C(=O)c1ccc(C)s1)CC2 | 20% (inactive) |
| O=C(c1cccc(O)c1)N1CCNc2cnc(Nc3cccc(F)c3)nc2C1 | -14.6% [at 87.6 µM] (inactive) |
| COc1ccc(C(=O)N2CCC3(CC2)N(c2ccccc2)C(=O)CS3(=O)=O)cc1F | 12.3% (inactive) |
| Cc1noc2c(Nc3ccc(Cl)cc3)cc(-c3cccnc3)nc12 | -15.1% [at 87.6 µM] (inactive) |
| CCOC(=O)C1CCCN(C(=O)c2c(C)oc3c2CN(Cc2ccc(C)cc2)CC3)C1 (stereo not drawn) | 1.84% (inactive) |
| Cc1cc(NC(=O)c2ccc3c(c2)N(C)C2CCCCCN2C3=O)ccc1F (stereo not drawn) | -3.22% [at 12.5 µM] (inactive) |
| COc1ccc2c(c1)OCC(C(=O)NCc1cc3cc(OC)ccc3[nH]1)C2 (stereo not drawn) | -0.849% (inactive) |
| CSc1oc(-c2cccs2)nc1S(=O)(=O)c1ccc(Br)cc1 | 1.94% (inactive) |
| O=C(C[C@@H]1CCNC[C@@H]1Cc1cc(CC2CCCCC2)on1)NC1CCCCC1 | 8.24% [at 87.6 µM] (inactive) |
